From the supplement of paper PMC11219838 come the findings set out here.

Each structure is given as a SMILES string.

In this assay the test system is Caenorhabditis elegans L1 (N2). Nature of the assay: survival and reproduction score of C. elegans L1 (0: 0-10 living worms, 1: 11-20, 2: 21-50, 3: >50, 4: overgrown) (score 0-4); higher = more worms, less nematicidal, active = 1 or less; extreme values may be limits of the assay. The note with it: 60 µM; 6 days; temperature: 20 °C. In outline: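 After compound was pinned to 60 µM final (0.6% v/v DMSO) into wells with roughly 20 synchronized C. elegans N2 L1s and E. coli HB101 in liquid NGM, the sealed 96-well plates were shaken at 200 rpm for 6 days at 20 °C. Under a dissection microscope, survival and reproduction were graded ordinally by living worms per well. A grade of 0 stood for 0–10 worms and 4 for overgrown, starved wells; two biological replicates were averaged.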
Consider `Brc1ccc(-c2noc(-c3ccco3)n2)cc1`, for which the “survival and reproduction score” value was 0 (active).

Consider `Fc1ccc(-c2noc(COc3cccc(Cl)c3)n2)cc1`, for which the “survival and reproduction score” value was 4 (inactive).

With `O=C(CSc1nnc(-c2ccccc2)o1)NCc1ccccc1`, the “survival and reproduction score” value is 4 (inactive).

For `COc1ccccc1CC(=O)Nc1ccc(-c2noc(-c3ccc(Cl)cc3)n2)cc1`, the “survival and reproduction score” value was 4 (inactive).

For the compound `COc1ccc(-c2nnc(SCC(=O)Nc3cc(Cl)ccc3C)o2)cc1`, the “survival and reproduction score” value was 4 (inactive).

Turning to `CCNC(=O)c1ccccc1-c1nc(-c2ccccc2)no1`, the “survival and reproduction score” value is 4 (inactive).

`Cc1cc(Br)ccc1OCc1nc(-c2cccnc2)no1`: the “survival and reproduction score” value was 4 (inactive).

In the case of `Cc1cccc(-c2noc(-c3ccc(Br)cc3)n2)c1`, the “survival and reproduction score” value was 4 (inactive).

With `Cc1ccc(-c2noc(-c3ccc(C)cc3)n2)cc1`, the “survival and reproduction score” value is 0.5 (active).

With `Cc1ccc(OCc2nc(-c3ccccc3)no2)cc1C`, the “survival and reproduction score” value was 4 (inactive).

In the case of `CCCCC(=O)Nc1ccccc1-c1nc(-c2ccccn2)no1`, the “survival and reproduction score” value was 4 (inactive).

`Clc1cccc(-c2nc(-c3cccnc3)no2)c1`: the “survival and reproduction score” value was 2 (inactive).

`Brc1ccc(-c2nc(-c3ccccc3)no2)cc1`: the “survival and reproduction score” value is 0 (active).

On to `Cc1cc(OCc2nc(-c3cccnc3)no2)ccc1Cl`, for which the “survival and reproduction score” value is 4 (inactive).

Turning to `Clc1ccc(OCc2nc(-c3ccc4c(c3)OCO4)no2)cc1`, the “survival and reproduction score” value was 4 (inactive).

Regarding `Cc1ccccc1-c1noc(CSc2nc3ccccc3[nH]2)n1`, the “survival and reproduction score” value is 4 (inactive).

In the case of `Cc1ccc(SCc2nc(-c3ccccc3)no2)cc1`, the “survival and reproduction score” value was 4 (inactive).

`Fc1ccc(CSc2nnc(-c3ccccn3)o2)cc1`: the “survival and reproduction score” value is 4 (inactive).

On to `COc1ccc(OCc2nc(-c3ccccc3)no2)cc1`, for which the “survival and reproduction score” value was 4 (inactive).

With `Fc1cccc(Cl)c1CSc1nnc(-c2ccccc2Cl)o1`, the “survival and reproduction score” value was 4 (inactive).

In the case of `Cc1ccc(C(=O)CSc2nnc(-c3ccccc3)o2)cc1`, the “survival and reproduction score” value was 4 (inactive).

On to `Cc1cccc(-c2noc(-c3ccc4c(c3)OCO4)n2)c1`, for which the “survival and reproduction score” value was 4 (inactive).

On to `COc1cccc(-c2noc(COc3ccc(C)c(C)c3)n2)c1`, for which the “survival and reproduction score” value was 4 (inactive).

On to `Cc1ccc(-c2nnc(SCc3ccccc3C#N)o2)cc1`, for which the “survival and reproduction score” value is 4 (inactive).

As to `Cc1cc(OCc2nc(-c3ccncc3)no2)cc(C)c1Cl`, the “survival and reproduction score” value was 4 (inactive).

With `O=C(CSc1nnc(-c2ccccc2)o1)Nc1cccc(Br)c1`, the “survival and reproduction score” value is 4 (inactive).

In the case of `Cc1c(C(=O)CSc2nnc(-c3ccccc3)o2)c2ccccc2n1C`, the “survival and reproduction score” value is 4 (inactive).

For the compound `CCOC(=O)c1sc(NC(=O)CSc2nnc(-c3ccc(Cl)cc3)o2)c(C#N)c1C`, the “survival and reproduction score” value is 4 (inactive).

For the compound `Cc1ccc(-c2nc(-c3ccc(C(F)(F)F)cc3)no2)cc1`, the “survival and reproduction score” value was 0 (active).

Regarding `CCCCc1ccc(-c2nc(-c3cccnc3)no2)cc1`, the “survival and reproduction score” value is 0 (active).

`CCOc1ccc(-c2nc(-c3ccc(Cl)cc3)no2)cc1`: the “survival and reproduction score” value was 3 (inactive).

For the compound `CCOC(=O)c1c(NC(=O)CSc2nnc(-c3ccccc3OCC)o2)sc(C(C)=O)c1C`, the “survival and reproduction score” value is 4 (inactive).

On to `Brc1ccc(-c2noc(-c3ccc(Br)o3)n2)o1`, for which the “survival and reproduction score” value is 0.5 (active).

As for `COc1cccc(-c2noc(COc3cccc(C)c3C)n2)c1`, the “survival and reproduction score” value was 2 (inactive).

`CCN(CC)C(=O)CSc1nnc(-c2ccc(Cl)cc2Cl)o1`: the “survival and reproduction score” value is 4 (inactive).

As for `CCOc1nc(-c2ccccc2)ccc1-c1noc(-c2cccc(C)c2)n1`, the “survival and reproduction score” value is 4 (inactive).

Take `Fc1ccc(-c2nc(-c3ccc4c(c3)OCO4)no2)cc1`: the “survival and reproduction score” value is 4 (inactive).

As to `CCc1nnc(NC(=O)CSc2nnc(-c3ccc(Cl)cc3Cl)o2)s1`, the “survival and reproduction score” value was 4 (inactive).

Regarding `CC(Oc1ccc(C(C)(C)C)cc1)c1nc(-c2ccncc2)no1` (centres undefined), the “survival and reproduction score” value is 4 (inactive).
